Assay results as given in the supplement of paper PMC7184167.
Structures can show the parent of a compound that is named as a salt.

tested on: replication-induced senescent mouse newborn dermal fibroblasts (NBF); assay: relative cell viability of senescent cells (fraction); higher = less killing of senescent cells; details: 1 µM; 3 days
Experimental: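 Replication-induced senescent newborn mouse skin fibroblasts (NBFs) in 24-well plates were treated with a Selleck FDA-approved drug library at 1 µM for 3 days.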

Compared with `COc1ccc(C(CN(C)C)C2(O)CCCCC2)cc1` (stereo not drawn) [Venlafaxine HCl], `CN(C)C(=O)Oc1ccc[n+](C)c1` [Pyridostigmine Bromide] is higher in relative cell viability: 1.03 for the first, 1.19 for the second.

Compared with `CN1[C@@H]2C[C@@H](OC(=O)[C@H](CO)c3ccccc3)C[C@H]1[C@@H]1O[C@@H]12` [Scopolamine HBr], `CN1c2ccccc2C(NCCCCCCC(=O)O)c2ccc(Cl)cc2S1(=O)=O` (stereo not drawn) [Tianeptine sodium] is lower in relative cell viability: 1.03 for the first, 0.946 for the second.

Going from `Cn1cc(C2=C(c3cn(C4CCN(Cc5ccccn5)CC4)c4ccccc34)C(=O)NC2=O)c2ccccc21` to `CC(O)(CS(=O)(=O)c1ccc(F)cc1)C(=O)Nc1ccc(C#N)c(C(F)(F)F)c1` (stereo not drawn) [Bicalutamide], the relative cell viability rises from 0.523 to 0.913.

Going from `CCC1(c2ccc(N)cc2)CCC(=O)NC1=O` (stereo not drawn) [Aminoglutethimide] to `C=C1C[C@@H]2[C@H](CC[C@]3(C)C(=O)CC[C@@H]23)[C@@]2(C)C=CC(=O)C=C12` [Exemestane], the relative cell viability rises from 0.889 to 1.08.

First: COc1cc2c(cc1OC)C1CC(=O)C(CC(C)C)CN1CC2 (stereo not drawn) [Tetrabenazine (Xenazine)]
Second: C[C@]12Cc3c[nH]nc3C[C@@H]1CC[C@@H]1[C@@H]2CC[C@@]2(C)[C@H]1CC[C@]2(C)O [Stanozolol]
The relative cell viability of the first is higher: 1.04 for the first, 0.136 for the second.

Going from `C[C@]12CC[C@H]3[C@@H](CC[C@@]45O[C@@H]4C(O)=C(C#N)C[C@]35C)[C@@H]1CC[C@@H]2O` [Trilostane] to `CN(C)[C@@H]1C(=O)C(C(N)=O)=C(O)[C@@]2(O)C(=O)C3=C(O)c4c(O)cccc4[C@@](C)(O)[C@H]3[C@H](O)[C@@H]12` [Oxytetracycline (Terramycin)], the relative cell viability rises from 0.778 to 1.01.

With `Cn1c(CCCC(=O)O)nc2cc(N(CCCl)CCCl)ccc21` [Bendamustine HCl] the relative cell viability was 0.999.
